Source: PubChem (National Center for Advancing Translational Sciences (NCATS))
An excerpt weighted towards active compounds, which were near 2.4% of everything screened.
D2 PAM-1: potentiates the human D2 dopamine receptor allosterically; P14416; DiscoveRx D2 beta-arrestin cells, luminescence, 90 min; 100% = 57 uM dopamine signal; potentiation, % (test concentration not listed); hit rate 0.23% among 360,000; AID 624464; in the data active = potentiation above about 50%; inconclusive = mostly about 30% to 49%
Target sequence (P14416 whole entry, looked up): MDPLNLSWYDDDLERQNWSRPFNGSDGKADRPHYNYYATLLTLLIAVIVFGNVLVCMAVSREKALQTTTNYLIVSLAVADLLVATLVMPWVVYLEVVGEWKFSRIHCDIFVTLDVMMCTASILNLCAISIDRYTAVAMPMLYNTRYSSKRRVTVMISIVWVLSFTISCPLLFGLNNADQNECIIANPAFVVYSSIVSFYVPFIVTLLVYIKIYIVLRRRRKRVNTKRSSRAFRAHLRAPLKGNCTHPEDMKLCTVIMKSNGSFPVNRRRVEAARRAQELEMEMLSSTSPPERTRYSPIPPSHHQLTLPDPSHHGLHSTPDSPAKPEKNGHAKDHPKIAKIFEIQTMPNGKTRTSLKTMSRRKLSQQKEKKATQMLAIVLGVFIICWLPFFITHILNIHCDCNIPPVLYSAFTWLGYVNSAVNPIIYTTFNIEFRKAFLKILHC
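PathHunter D2 cells, attached overnight at 37 deg C, received compound in DMSO plus dopamine at EC20 (50 nM final) for 90 min at 37 deg C. Beta-arrestin recruitment was read as luminescence after 1 h with detection reagent at ambient temperature.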
D2 ag-1: human D2 receptor agonism in beta-arrestin assay; hit rate 0.084% among 360,000; activation, % (concentration not given with the values); DiscoveRx PathHunter D2 beta-arrestin, luminescence, 90 min; 100% = 57 uM dopamine signal; in the data active = activation above about 40%; inconclusive = between about 15% and that limit
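Agonist mode: compounds alone added to overnight-plated D2 PathHunter cells for 90 min at 37 C, with 57 uM final dopamine (EC100) defining full response. Beta-arrestin recruitment detected by chemiluminescent reagent, read after 1 h at ambient temperature.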
D2 antagonist: antagonizes the human D2 dopamine receptor; P14416; HEK293 TREx D2 cells, calcium flux, dopamine EC80; inhibition, % at 10 µM; hit rate 2% among 340,000; AID 485344; in the data active = inhibition above about 30%; inactive = below that, where a call was filed; note: 0% is about no effect
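In this primary screen, negative modulation is detected by tracking calcium flux after an EC80 dopamine challenge in inducible HEK293 T-REx D2 cells preexposed to test compound for 180 s.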
D2 PAM-2: D2 dopamine receptor (human) potentiation; HEK293 T-REx D2, calcium flux, EC20 dopamine potentiation; potentiation, % at 10 µM; hit rate 0.34% among 340,000; AID 485347;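 active = potentiation over 3 SD above the plate norm, cut at about 30% in these data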; note: 0% is about no effect
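Potentiation of an EC20 dopamine calcium response is measured in a force-coupled, tetracycline-inducible Hek293 Trex D2 line. Compound-only kinetic reads over 180 s flag agonists before dopamine addition.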
D2 ag-2: activates the human D2 dopamine receptor; P14416; HEK293 T-REx D2 cells, calcium flux agonist mode; activation, % at 2 µM; hit rate 0.53% among 340,000; AID 485358;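 active = activation over 3 SD above normal in the single-dose calcium agonist read, cut at about 30% in these data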; note: 0% is about no effect
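HEK293 Trex D2 cells, tetracycline-induced, o/n 30 C 5% CO2; no-wash Ca dye, RT 30–90 min; 10-cycle baseline, 23 nl cpd added, kinetic Ca read 180 s; agonist hits = positive Ca response.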
Active calls of the source: *; ? = inconclusive; . = not tested or not shown.

SMILES | D2 PAM-1 | D2 ag-1 | D2 antagonist | D2 PAM-2 | D2 ag-2
CCOC(=O)Cn1cnc2c(nnn2-c2cccc(OC)c2)c1=O | 5 | -6 | 8 | 1 | 0
Cc1ccc(C(NC(N)=O)c2ccccc2)cc1 (stereo not drawn) | -2 | 1 | 40* | 5 | 0
CC(=O)OC1C(N2CCCCC2)c2c(ccc(/C=C/C(=O)N3CCCCC3)c2O)OC1(C)C (stereo not drawn) | 1 | 1 | 30* | 5 | 0
O=C(O)CCS(=O)(=O)c1ccccc1Cl | -10 | -5 | 39* | 16 | 1
CCOC(=O)c1c(C)[nH]c(C(=O)C(C)Sc2ccc(Cl)cc2)c1C (stereo not drawn) | 2 | 1 | 16 | 32* | -1
COc1ccc(F)cc1-c1cc(C(=O)Nc2ccc(NC(C)=O)cc2)[nH]n1 | -2 | 1 | . | . | .
COc1ccc(N(CC(=O)Nc2cc(C)cc(C)c2)S(=O)(=O)c2ccccc2[N+](=O)[O-])c(OC)c1 | -4 | 1 | 53* | 9 | 0
CCOC(=O)CN(C(=O)CSc1nnc2c(n1)[nH]c1ccc(F)cc12)c1ccccc1 | -25 | -4 | 72* | -20 | 0
COc1ccc(N(C(=O)Cn2nnc3ccccc32)C(C(=O)NCc2ccccc2)c2ccc(F)cc2)cc1 (stereo not drawn) | . | . | . | -9 | 0
CCC(C)NC(=O)COC(=O)c1cc([N+](=O)[O-])ccc1Sc1nc(C)cs1 (stereo not drawn) | 51* | 0 | 12 | -4 | 1
COc1cccc(C(=O)O/N=C(\N)c2ccncc2)c1 | 59* | 9 | 12 | -3 | 0
CC(CCc1ccccc1)NC(=O)Cn1c(=O)nc(-c2ccccc2)c2cc(Cl)ccc21 (stereo not drawn) | . | . | . | 0 | -3
Cn1c(=O)c(C(=O)COC(=O)c2cc(-c3ccccc3)nc3ccccc23)c(N)n(Cc2ccccc2)c1=O | . | . | 31* | -6 | 3
Cc1ccccc1C(=O)N1CCC(C(=O)N2CCN(Cc3ccc4c(c3)OCO4)CC2)CC1 | 0 | 1 | . | . | .
O=C(c1ccc(CSc2nc3ccncc3n2Cc2cccc(F)c2)cc1)N1CCCCCC1 | . | . | . | -13 | 2
CCCCOc1ccc(C(=O)NCC(c2ccc(Cl)cc2)N2CCOCC2)cc1 (stereo not drawn) | . | . | . | -1 | 1
C[C@H](N=C1NS(=O)(=O)c2ccccc21)C(=O)OCc1cc([N+](=O)[O-])cc2c1OCOC2 | -13 | 0 | 45* | -24 | 2
CC(O)CNCCNCc1c(OCc2ccccc2)ccc2ccccc12 (stereo not drawn) | -28 | -2 | -7 | 32* | -1
CS(=O)(=O)c1ccccc1C(=O)NC1CCCc2ccccc21 (stereo not drawn) | -3 | -1 | -6 | 37* | 1
CN1CCN(C2=Cc3ccc(Cl)cc3Sc3ccc(F)cc32)CC1 | -25 | -5 | 103* | -33 | 0
COCCn1c(SCC(=O)c2ccc(OC)cc2)nc2cc(C(=O)NC3CCCC3)ccc2c1=O | . | . | . | 6 | 0
CCc1ccc(C2=C(C)C(N3CCC(C(=O)Nc4ccc(F)cc4)CC3)=NS2(=O)=O)cc1 | . | . | . | 2 | 1
CC(C)CCNC(=O)CSc1nc2ccccc2nc1Cc1ccccc1 | . | . | . | -5 | 0
CN1CCc2c(sc3c2C(=O)NC(c2ccc(C(C)(C)C)cc2)N3)C1 (stereo not drawn) | . | . | . | 5 | 5
COc1ccc(CSc2nc(C)cc(=O)[nH]2)cc1Br | 0 | -1 | 3 | 2 | 1
CCCCC[n+]1ccn(C2=C([O-])c3ccccc3C(=O)/C2=N\S(=O)(=O)c2ccc(Cl)cc2)c1 | 9 | 2 | 4 | 1 | -2
C=C(C)c1cccc(C(C)(C)NC(=O)N2CCN(c3ccccn3)CC2)c1 | -3 | 1 | 31* | -4 | 5
CC(C)COCC(CN(Cc1ccccc1)c1ccccc1)N1CCCC1 (stereo not drawn) | -30 | -5 | -8 | -17 | 38*
N/C(=N\OC(=O)c1ccccc1Cl)c1cccc([N+](=O)[O-])c1 | 25 | 60* | -6 | -6 | 0
O=C(c1ccc(N2CCOCC2)c([N+](=O)[O-])c1)N1CCN(c2ccccc2)CC1 | -2 | -4 | . | . | .
